Measured values reported in PubChem BioAssay (Tox21).
Results filed as inconclusive are left out. Calls of active or inactive are those of the source. The call rests on the fitted dose curve.

Assay: qHTS assay to identify small molecule antagonists of the estrogen receptor alpha (ER-alpha) signaling pathway - cell viability counter screen (AID 743074);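 further: HEK293 cells carrying ER-alpha-UAS-bla reporter stimulated with 17beta-estradiol; nearly all actives have a fitted effect of over 45% in size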
Conditions: ERalpha-bla HEK293 viability, CellTiter-Glo luminescence, 18 h; series mostly up to 69.4 µM
For `NC(=O)Nc1ccccc1`, the outcome was “inactive”. With `CCCc1cc(C(N)=S)ccn1` the outcome was “inactive”. With `CC(C(=O)O)c1ccc(CC2CCCC2=O)cc1` (stereo not given) the outcome was “inactive”. With `CC(C)(C)NCCNC(C)(C)C` the outcome was “inactive”. For `C=C1CC[C@H]2C[C@@H]1C2(C)C`, the outcome was “inactive”. With `OCCCC1CCCCC1` the outcome was “inactive”. For `CCN1CCC[C@H]1CNC(=O)c1c(O)c(Cl)cc(Cl)c1OC`, the outcome was “inactive”. With `COCCCOCCCOC` the outcome was “inactive”. With `CC(=O)Nc1ccc(S(N)(=O)=O)cc1` the outcome was “inactive”. With `CN1CCC(=C2c3ccccc3CC(=O)c3sccc32)CC1` the outcome was “inactive”. With `Cc1ccc(C#N)cc1` the outcome was “inactive”. For `N=c1nc(N2CCCCC2)cc(N)n1O`, the outcome was “inactive”. For `CC(C)c1cc2c(cc1S(=O)(=O)O)[C@@]1(C)CCC[C@@](C)(C(=O)O)[C@@H]1CC2`, the outcome was “inactive”. In the case of `Nc1ccc(S(=O)(=O)Nc2ccnn2-c2ccccc2)cc1`, the outcome is reported as “inactive”. With `CO[Si](CCCOCC1CO1)(OC)OC` (stereo not given) the outcome was “inactive”. In the case of `Nc1cc(=O)[nH]c(N)n1`, the outcome is reported as “inactive”. With `CCN(CC)CCNC(=O)c1cc(S(C)(=O)=O)ccc1OC` the outcome was “inactive”. For `Cc1cc2c(cc1S(N)(=O)=O)S(=O)(=O)CCC2`, the outcome was “inactive”. For `CC/C=C\CCOC(C)=O`, the outcome was “inactive”. With `Cc1cc(O)cc2c1O[C@](C)(CCC[C@H](C)CCC[C@H](C)CCCC(C)C)CC2` the outcome was “inactive”. With `CC(C)(C)c1nnc(NS(=O)(=O)c2ccccc2)s1` the outcome was “inactive”. In the case of `CS(=O)(=O)O`, the outcome is reported as “inactive”. In the case of `O=c1n(CCO)c(=O)n(CCO)c(=O)n1CCO`, the outcome is reported as “inactive”. With `Cc1ccc(Cl)cc1Cl` the outcome was “inactive”. With `CC(C[N+](C)(C)C)OC(N)=O` (stereo not given) the outcome was “inactive”. For `Cc1nc2c([nH]1)c(=O)n(C)c(=O)n2Cc1ccco1`, the outcome was “inactive”. With `FC1(F)C(F)(F)C(F)(F)C2(F)C(F)(F)C(F)(F)C(F)(F)C(F)(F)C2(F)C1(F)F` (stereo not given) the outcome was “inactive”. With `O=C1OC(=O)C2CCCCC12` (stereo not given) the outcome was “inactive”. For `CCCCC(CC)COC(=O)c1ccccc1O` (stereo not given), the outcome was “inactive”. In the case of `CC1(C)C(O)C(C)(C)C1O` (stereo not given), the outcome is reported as “inactive”. In the case of `CC(=O)OCC(CCn1cnc2cnc(N)nc21)COC(C)=O`, the outcome is reported as “inactive”. With `CC(C)NC(=O)NC(C)C` the outcome was “inactive”. With `O=C(O)COc1nn(Cc2ccccc2)c2ccccc12` the outcome was “inactive”. With `CN1C(=O)N(C)C(O)C1O` (stereo not given) the outcome was “inactive”. For `O=C1CCCN1C1CCCCC1`, the outcome was “inactive”. For `CCn1ccnc1CC1COc2ccccc2O1` (stereo not given), the outcome was “inactive”. In the case of `N[C@H]1CN(c2c(F)cc3c(=O)c(C(=O)O)cn(C4C[C@H]4F)c3c2Cl)CC12CC2` (stereo not given in full), the outcome is reported as “inactive”. In the case of `CCCCCSCCCCC`, the outcome is reported as “inactive”. For `ClC(Cl)(Br)Br`, the outcome was “inactive”. For `N=C(N)c1ccc2cc(OC(=O)c3ccc(N=C(N)N)cc3)ccc2c1`, the outcome was “inactive”.
